The values that follow come from PubChem BioAssay (NCI).

Common to all, as to assay: NCI-60 one-dose screen, 48 h (100 = growth as untreated, 0 = no growth, -100 = all killed)
What all share (conditions): 10 µM unless noted

In assay [1] the test system is NCI-H23 lung.
The test system of assay [2] is NCI-H322M lung.
Assay [3] concerns HOP-62 NSCLC.
For assay [4], the system named is NCI-H460 lung.
Assay [5] concerns HOP-92 NSCLC.
Assay [6] concerns NCI-H522 lung.
Assay [7] relates to A549/ATCC NSCLC.
Assay [8] concerns 786-0 renal.
Assay [9] deals with COLO 205 colon.
Assay [10] concerns NCI-H226 lung.

The panel holds about 83,000 compounds, 20% with a hit somewhere; the sample as a whole holds those more often.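 Cells were grown in 96-well plates and exposed to the test compound at a single concentration for 48 hours; results are reported as percent growth, with values below 10 considered active.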 Unmarked numbers belong to inactive results. Calls of active or inactive are those of the source.

Turning to `CN(C)Cc1ccc(O)c(C(=O)O)c1`, the growth in assay [1] was 104%; in [2], 109%; in [3] it was 106%; in assay [4], 105%; in [5] it was 95.5%; in assay [6] it was 102%. Also, the growth was 109% in assay [7], 107% in [8] and 117% in assay [9].

As for `COC(CC(F)F)c1cn(S(=O)(=O)c2ccc(C)cc2)c2ccccc12` (stereo not given), the growth in assay [1] is 52%; in [10], 75.9%; in assay [3], 34.1%; in [4] it was 11.6%; in assay [6] it was 42.7%; in assay [7], 33.9%. The growth in [8] is 35.3%; in [9], 3.62% (active).

In the case of `COc1cc(/C=C/C(=O)c2ccc(F)cc2)ccc1OCCCCOc1ccc(/C=C/C(=O)c2c(C)nc3ccccc3c2C)cc1OC`, the growth in assay [1] was 74.9%; in assay [2], 103%; in [3] it was 90.2%; in [4] it was 104%; in [5] it was 84.5%; in assay [6], 59.1%. In addition, the growth in assay [7] was 76.9%; in assay [8], 86.7%; in assay [9], 119%.

In the case of `Fc1cnccc1C1CC(c2ccc(N3CCNCC3)cc2)=NN1` (stereo not given), the growth in [1] is 83.8%; in assay [2], 89.3%; in assay [3], 83.2%; in assay [4] it was 94.9%; in assay [5] it was 72.4%; in assay [6] it was 81.9%. Also, the growth was 76.2% in assay [7], 111% in [8] and 95.7% in assay [9].

As to `CC(=O)N1N=C(c2ccc(Nc3nc(Nc4ccccc4)nc(Nc4ccccc4)n3)cc2)CC1c1ccccc1` (stereo not given), the growth in assay [1] was 94%; in assay [2], 84.9%; in [3] it was 77.6%; in [4] it was 86.7%; in assay [5] it was 61.5%; in assay [6], 89.3%. The figures for the growth in [7], in assay [8] and in [9] were 79.3%, 86.8% and 68.5%, respectively.

Consider `Cc1cc(S(=O)(=O)/N=C(\N)n2nc(C)c(C)c2C)c(SCc2ccccc2)cc1Cl`, for which the growth in assay [1] was 54.6%; in [2] it was 86.2%; in assay [3] it was 91.7%; in assay [4], 81.2%; in assay [5], 50.3%; in assay [6], 17.2%. The growth in assay [7] is 52.9%; in assay [8], 77.2%; in [9], 114%.

For `COCCn1cc(-c2csc(-c3cn(C)c4ccc(Br)cc34)n2)c2cccnc21`, the growth in assay [1] is 76.1%; in [2] it was 74.2%; in assay [3] it was 70.8%; in assay [4], 26.8%; in [5], 65.3%; in assay [6] it was -35.7% (active). Further, the growth is 40.2% in [7], 19.8% in [8] and 46.6% in assay [9].

On to `CCCNc1nc2ccccc2c2c1S(=O)(=O)c1ccc(Cl)cc1C2=O`, for which the growth in assay [1] was 24.7%; in [2], 32.7%; in assay [3] it was 9.66% (active); in assay [4] it was 5.29% (active); in assay [5], -27.2% (active); in assay [6], -81.3% (active). The growth in [7] is 19.6%; in assay [8], 13.9%; in assay [9], -9.19% (active).

As to `COc1ccccc1NC(=O)N=Nc1c(O)[nH]c2ccccc12`, the growth in assay [1] is 89.8%; in [2] it was 81.2%; in assay [3], 98.8%; in assay [4] it was 104%; in assay [5], 80.3%; in assay [6], 83.2%. The growth in assay [7] was 95.7%; in assay [8], 90.4%; in assay [9] it was 85.2%.

In the case of `Cc1nc2sc(C(=O)Nc3cccc4ccccc34)c(N)c2cc1C(O)c1ccccc1` (stereo not given), the growth in assay [1] was 7.51% (active); in [2] it was 51.4%; in [3] it was 20.4%; in assay [4] it was 0.274% (active); in assay [6], -25.3% (active); in assay [7] it was 9.88% (active). The results for the growth in assay [8] and in assay [9] were 16.1% and -58.2% (active), respectively.

Consider `CCOC(=O)C/C(=N\Nc1cc(=O)[nH]c2ccc(Br)cc12)C(=O)OCC`, for which the growth was 91.2% in assay [1]; 92.9% in assay [2]; 95.9% in assay [3]; 101% in assay [4]; 76.2% in assay [5]; 95.2% in assay [6]. Moreover, the growth in assay [7] was 106%; in [8] it was 106%; in assay [9] it was 107%.

Consider `COc1ccc(-c2nn(-c3cccc(Cl)c3)cc2-c2cc(-c3ccc(Br)cc3)nc(N)n2)cc1`, for which the growth is 87.3% in [1]; 80.4% in [2]; 88% in assay [3]; 93.9% in assay [4]; 91% in assay [5]; 68.3% in [6]. For the same molecule, the results for the growth in [7], in assay [8] and in assay [9] were 81.2%, 88.1% and 102%, respectively.

For `CCOC(=O)c1cc2c(n1Cc1cc(OC)c(OC)c(OC)c1)-c1nc(N)sc1CCC2`, the growth was 62.9% in assay [1]; 81.7% in [2]; 44.3% in assay [3]; 31.9% in assay [4]; 42% in [5]; 7.85% (active) in [6]. Besides, the growth in assay [7] was 28%; in assay [8], 36.8%; in [9], 40.3%.

Consider `N#Cc1c(-c2ccccc2)cc(-c2ccc(Nc3nc(Nc4ccc(Cl)cc4)nc(Nc4ccc(Cl)cc4)n3)cc2)nc1N`, for which the growth in [1] is 39.2%; in assay [2], 87%; in assay [3] it was 99%; in assay [4], 48.2%; in [5] it was -72.5% (active); in assay [6] it was 80.7%. The growth in [7] is 28.8%; in [8] it was 46.7%; in [9], -25.3% (active).

Turning to `C#CCNC(=O)[C@H](CC)[C@H]1CC[C@H](C)[C@H]([C@@H](C)[C@H](O)[C@H](C)C(=O)[C@H](CC)C2O[C@]3(C=CC(=O)[C@]4(CC[C@@](C)([C@H]5CC[C@](O)(CC)[C@H](C)O5)O4)O3)[C@H](C)C[C@@H]2C)O1` (stereo not given in full), the growth in assay [1] is 42.4%; in [2], 53.8%; in assay [3] it was 61.8%; in assay [4], 35.5%; in assay [5] it was 13.2%; in [6] it was 32.3%. Further, the growth in assay [7] is 44%; in [8], 70.5%; in [9], 10.8%.

As for `CCOC(=O)C1=C(c2ccccc2)N=C2SC=C(c3ccc(Cl)cc3)N2C1c1ccc(Cl)cc1` (stereo not given), the growth in assay [1] is 64.2%; in assay [2] it was 88.5%; in assay [3], 91.6%; in [4], 83.3%; in [6], 79.9%; in assay [7], 77%. The growth in [8] is 84.4%; in [9] it was 76.2%.

Regarding `Cn1ccnc1C(=O)/C=C/c1ccc(C(=O)Nc2ccccc2O)cc1`, the growth is 30.6% in [1]; 45.3% in [2]; 12.7% in assay [3]; 8.78% (active) in [4]; 81.4% in assay [5]; 60.4% in [6]. Also, the results for the growth in assay [7], in assay [8] and in assay [9] were 31.2%, 9.95% (active) and 56.5%, respectively.

Consider `Cc1ccc(Nc2cc(N)nc(N)n2)cc1Cl`, for which the growth in assay [1] was 87.6%; in [2] it was 99.8%; in assay [3], 87.3%; in assay [4], 103%; in assay [5], 83.9%; in assay [6] it was 87%. Further, the figures for the growth in assay [7], in assay [8] and in [9] were 83.1%, 87.9% and 107%, respectively.

As for `O=C(Nc1ccc(Oc2cccc(Cl)c2)c(Cl)c1)c1cnccn1`, the growth in assay [1] was 46.1%; in assay [2], 47.9%; in assay [3], 41%; in assay [4] it was 15.7%; in [5], 62%; in assay [6] it was 12.5%. Besides, the figures for the growth in [7], in assay [8] and in [9] were 23.9%, 44.6% and 12.3%, respectively.

As to `COc1ccccc1CNc1c2ccccc2nc2ccccc12`, the growth in [1] is 30.9%; in assay [2], 48.6%; in [3] it was 44.5%; in assay [4], 10.2%; in assay [5], 18.2%; in [6], 62.4%. The growth is 34.2% in [7], 39.3% in [8] and 12.8% in [9].

Regarding `COc1cc(-c2cncn2-c2ccc(-c3nc4ccc(F)cc4s3)cc2)ccc1F`, the growth in assay [10] was 85.2%; in assay [2], 103%; in assay [3] it was 102%; in assay [4] it was 35.4%; in assay [5] it was 94.3%; in [6] it was 55.9%. Also, the growth is 69.1% in assay [7], 90.8% in assay [8] and 82.7% in assay [9].

As to `COC1=CC(c2ccc[nH]2)=N/C1=C\c1[nH]c(C)c(C(=O)OC(C)C)c1C`, the growth in assay [3] is -21.4% (active); in [4], 0.0375% (active); in assay [5], -33% (active); in [6], -58.2% (active); in assay [7], -21.2% (active); in [8] it was -41.9% (active). In [9], the growth was -80.5% (active).

On to `COc1cccc(/C=C2\COc3ccc(O)c(O)c3C2=O)c1`, for which the growth in assay [10] was 79.1%; in [2], 36.4%; in assay [3], 4.02% (active); in assay [4] it was 28.7%; in [5] it was -12% (active); in [6], -67% (active). In addition, the growth in assay [7] is 47.6%; in assay [8], -38.1% (active); in assay [9] it was 43.3%.

`COc1cc2c(c(OC)c1OC)CCC(c1cccc(C(=O)Nc3ccc(C#N)cc3)c1)O2` (stereo not given): the growth in [10] was 33%; in assay [2], 77.4%; in assay [3] it was 72.1%; in assay [4], 56.5%; in [5] it was 52.3%; in assay [6], 38.4%. Further, the growth in assay [7] is 50.9%; in assay [8] it was 80.6%; in [9] it was 84.8%.

With `O=C(Nc1cccc(-c2ccc(N3CCOCC3)nn2)c1)Nc1cccc(C(F)(F)F)c1`, the growth was 61.8% in [10]; 89.6% in assay [2]; 76.8% in [3]; 79.1% in assay [4]; 58.6% in assay [5]; 46.4% in assay [6]. In addition, the growth in assay [7] was 56.4%; in assay [8], 92.1%; in [9], 81%.

For `CS(=O)(=O)Nc1cc(-c2ccc3ncnc(Nc4ccc5c(cnn5Cc5cccc(F)c5)c4)c3c2)cnc1Cl`, the growth was 20.8% in assay [10]; -5.63% (active) in assay [2]; 9.82% (active) in assay [3]; 22.8% in [4]; -20.1% (active) in assay [5]; -11% (active) in [6]. For the same molecule, the growth in assay [7] is 23.6%; in [8], 13.3%; in [9], -20.2% (active).

As for `COc1ccc(\C=N/N=C(N)/C(N)=N\N=C/c2ccc(OC)cc2)cc1`, the growth in [10] was 96.1%; in assay [2], 123%; in assay [3], 97.8%; in assay [4], 108%; in assay [5], 92.5%; in assay [6] it was 87.5%. The growth in assay [7] is 113%; in assay [8], 123%; in [9], 107%.

For the molecule `N#C/C(=C\c1c(-c2ccccc2)[nH]c2ccccc12)C(N)=O`, the growth in [10] was 95.1%; in assay [2], 104%; in [3] it was 87.4%; in [4], 92.2%; in [5] it was 65.1%; in assay [6] it was 83.3%. Also, the figures for the growth in assay [7], in assay [8] and in assay [9] were 89.5%, 98.7% and 92.8%, respectively.

On to `CCOC(=O)C#Cc1c(C(=O)OCC)nnn1Cc1ccc([N+](=O)[O-])cc1`, for which the growth is 70.4% in [10]; 100% in [2]; 113% in assay [3]; 98.7% in assay [4]; 40.6% in assay [5]; -33.4% (active) in assay [6]. The growth was 96.1% in assay [7], 65.6% in assay [8] and -22.2% (active) in assay [9].

As for `CCOC(=O)c1cc2c(n1C)-c1nc(NC(C)=O)sc1CCC2`, the growth was 69.1% in [10]; 76.2% in assay [2]; 74.6% in [3]; 95.5% in [4]; 48.4% in assay [5]; 60.9% in [6]. Moreover, the growth was 64.8% in assay [7], 84.6% in assay [8] and 96.4% in assay [9].
